This note sets out measurements from PubChem BioAssay.

Calls of active or inactive are those of the source.

The nature of test [1]: binders of probe aFSTL3 on microarray, primary screen, stem cell growth factor project, biochemical, small-molecule microarray, fluorescence 635/667 (AID 1064).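 Also: measures binding of the biotinylated anti-FSTL3 antibody to printed compounds.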 The settings on record: higher = more signal.
A short description of test [2]: binders from COS7 lysate, DM2A8 probe, primary screen, torsin A project, cell lysate, small-molecule microarray, fluorescence 635/667 (AID 1065). As to conditions: higher = more signal, COS7 lysate expressing mutant human TOR1A.
Test [3] in a line: binders of probe aFGF2 on microarray, primary screen, stem cell growth factor project, biochemical, small-molecule microarray, fluorescence 635/667 (AID 1067).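 Also: measures binding of biotinylated aFGF2 protein to printed compounds on slides; z-score merges feature fluorescence and signal-to-noise across triplicate slides.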 As to conditions: higher = more signal.
The nature of test [4]: binders of probe aFGF10 on microarray, primary screen, stem cell growth factor project, biochemical, small-molecule microarray, fluorescence 635/667 (AID 1071).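 Also: score merges 667 nm spot intensity and signal to noise from triplicate slides.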 As to conditions: higher = more signal.
For test [5], the target named is Neurogenic locus notch homolog protein 2 (Homo sapiens) (UniProt Q04721). Briefly: Notch2 binders on small-molecule microarrays, primary screen, biochemical, small-molecule microarray, 635 nm fluorescence, stem cell growth factors (AID 1073). The settings on record: Notch2 binding, higher = more signal.
Sequence of Neurogenic locus notch homolog protein 2 (Homo sapiens) (Q04721 whole entry, looked up, canonical isoform): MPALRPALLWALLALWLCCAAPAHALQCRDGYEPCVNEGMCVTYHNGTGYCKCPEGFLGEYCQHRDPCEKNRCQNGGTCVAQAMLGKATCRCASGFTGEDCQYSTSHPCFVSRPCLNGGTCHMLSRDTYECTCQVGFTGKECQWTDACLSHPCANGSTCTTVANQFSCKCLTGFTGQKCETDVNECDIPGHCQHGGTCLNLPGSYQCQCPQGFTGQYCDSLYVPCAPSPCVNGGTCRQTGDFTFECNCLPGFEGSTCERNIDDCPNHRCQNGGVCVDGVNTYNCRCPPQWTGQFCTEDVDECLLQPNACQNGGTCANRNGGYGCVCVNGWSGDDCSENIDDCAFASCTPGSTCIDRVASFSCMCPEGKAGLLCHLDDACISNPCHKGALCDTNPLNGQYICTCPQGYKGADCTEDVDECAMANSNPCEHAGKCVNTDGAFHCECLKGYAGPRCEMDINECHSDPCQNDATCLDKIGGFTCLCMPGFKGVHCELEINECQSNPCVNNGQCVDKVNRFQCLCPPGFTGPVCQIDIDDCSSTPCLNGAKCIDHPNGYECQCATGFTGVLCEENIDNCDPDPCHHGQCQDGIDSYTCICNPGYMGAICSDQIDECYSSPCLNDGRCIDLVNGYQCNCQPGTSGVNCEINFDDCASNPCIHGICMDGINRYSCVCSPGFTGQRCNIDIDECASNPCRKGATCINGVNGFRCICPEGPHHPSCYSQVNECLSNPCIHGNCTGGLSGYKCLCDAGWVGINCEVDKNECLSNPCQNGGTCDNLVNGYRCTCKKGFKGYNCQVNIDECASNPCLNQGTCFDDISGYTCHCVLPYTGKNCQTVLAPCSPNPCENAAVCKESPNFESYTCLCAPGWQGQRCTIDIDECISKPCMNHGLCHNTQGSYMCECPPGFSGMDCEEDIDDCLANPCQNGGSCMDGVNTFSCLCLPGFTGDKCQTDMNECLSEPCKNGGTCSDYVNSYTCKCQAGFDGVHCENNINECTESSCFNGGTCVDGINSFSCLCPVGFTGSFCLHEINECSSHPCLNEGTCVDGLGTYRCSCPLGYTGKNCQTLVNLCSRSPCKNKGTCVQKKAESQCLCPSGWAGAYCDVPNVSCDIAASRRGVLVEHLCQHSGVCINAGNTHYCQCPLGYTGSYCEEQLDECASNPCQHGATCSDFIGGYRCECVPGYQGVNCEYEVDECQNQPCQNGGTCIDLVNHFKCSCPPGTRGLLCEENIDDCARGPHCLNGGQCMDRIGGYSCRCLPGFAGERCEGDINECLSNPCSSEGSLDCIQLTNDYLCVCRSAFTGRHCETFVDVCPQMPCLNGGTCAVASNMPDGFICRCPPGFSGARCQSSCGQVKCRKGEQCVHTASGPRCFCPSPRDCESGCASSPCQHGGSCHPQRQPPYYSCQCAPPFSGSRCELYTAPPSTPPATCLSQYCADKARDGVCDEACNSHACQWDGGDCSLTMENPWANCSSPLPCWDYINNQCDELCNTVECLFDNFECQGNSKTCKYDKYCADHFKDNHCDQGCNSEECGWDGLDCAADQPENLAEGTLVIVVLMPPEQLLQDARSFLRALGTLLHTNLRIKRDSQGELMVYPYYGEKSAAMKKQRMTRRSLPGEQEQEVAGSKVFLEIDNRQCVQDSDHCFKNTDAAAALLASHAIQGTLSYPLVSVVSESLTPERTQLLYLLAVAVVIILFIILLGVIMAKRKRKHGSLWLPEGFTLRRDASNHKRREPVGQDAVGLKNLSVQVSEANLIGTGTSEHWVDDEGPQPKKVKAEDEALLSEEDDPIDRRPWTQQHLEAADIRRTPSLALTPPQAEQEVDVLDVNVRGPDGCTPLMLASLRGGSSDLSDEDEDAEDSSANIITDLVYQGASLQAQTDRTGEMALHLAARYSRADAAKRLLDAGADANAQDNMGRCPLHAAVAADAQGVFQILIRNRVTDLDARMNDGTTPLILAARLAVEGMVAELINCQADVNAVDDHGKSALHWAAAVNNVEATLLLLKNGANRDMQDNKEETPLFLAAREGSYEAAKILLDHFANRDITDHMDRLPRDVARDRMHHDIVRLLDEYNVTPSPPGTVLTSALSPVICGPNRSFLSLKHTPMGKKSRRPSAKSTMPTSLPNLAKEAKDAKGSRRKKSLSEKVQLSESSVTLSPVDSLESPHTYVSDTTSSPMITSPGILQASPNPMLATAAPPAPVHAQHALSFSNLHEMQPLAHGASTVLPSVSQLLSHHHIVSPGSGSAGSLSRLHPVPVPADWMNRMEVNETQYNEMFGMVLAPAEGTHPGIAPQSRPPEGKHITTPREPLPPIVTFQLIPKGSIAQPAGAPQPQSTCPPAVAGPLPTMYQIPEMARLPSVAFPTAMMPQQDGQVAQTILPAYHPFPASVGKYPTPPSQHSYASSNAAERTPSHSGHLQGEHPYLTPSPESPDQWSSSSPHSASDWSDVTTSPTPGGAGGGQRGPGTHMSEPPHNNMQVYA
The target in test [6] is Pro-neuregulin-1, membrane-bound isoform (Homo sapiens) (UniProt Q02297). Nature of the test: NRG1 binders on small-molecule microarrays, primary screen, psychiatric disease protein project, biochemical, small-molecule microarray, fluorescence 635/667 (AID 1075).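 Also: score combines 667 nm spot fluorescence with signal to noise.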 As to conditions: NRG1 binding, 635 nm fluorescence, higher = more signal.
Sequence of Pro-neuregulin-1, membrane-bound isoform (Homo sapiens) (Q02297 whole entry, looked up, the tested form may be a part, canonical isoform): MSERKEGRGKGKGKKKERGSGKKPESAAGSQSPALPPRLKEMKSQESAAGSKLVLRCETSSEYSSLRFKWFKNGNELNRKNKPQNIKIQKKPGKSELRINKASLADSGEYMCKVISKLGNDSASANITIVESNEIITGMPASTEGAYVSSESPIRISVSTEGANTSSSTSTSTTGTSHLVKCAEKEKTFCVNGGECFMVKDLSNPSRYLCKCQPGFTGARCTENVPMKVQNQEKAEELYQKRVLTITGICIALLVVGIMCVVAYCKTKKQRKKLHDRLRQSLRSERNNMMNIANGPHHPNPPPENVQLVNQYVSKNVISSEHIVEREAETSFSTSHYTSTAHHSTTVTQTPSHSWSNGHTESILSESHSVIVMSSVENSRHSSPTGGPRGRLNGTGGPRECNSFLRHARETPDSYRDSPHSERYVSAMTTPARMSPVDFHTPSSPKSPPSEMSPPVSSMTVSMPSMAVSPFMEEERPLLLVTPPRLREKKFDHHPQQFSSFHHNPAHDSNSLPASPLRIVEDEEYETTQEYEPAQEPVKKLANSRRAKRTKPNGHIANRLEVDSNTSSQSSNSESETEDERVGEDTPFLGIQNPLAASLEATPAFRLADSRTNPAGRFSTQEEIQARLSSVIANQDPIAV
Test [7] deals with Neuregulin-1 EGF-like domain. Briefly: binders of neuregulin-1 EGF-like domain, primary screen, biochemical, small-molecule microarray, 635 nm fluorescence (AID 1081).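 Also: binding of the protein to compounds printed on small-molecule microarray slides.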 As to conditions: small-molecule microarray binding, higher = more signal.
A short description of test [8]: FRG1 promoter luciferase signal modulators, primary screen, FRG1 inhibition for FSHD, cell-based, C2C12 myotubes, firefly/Renilla luciferase, luminescence (AID 1084). As to conditions: higher = more signal, called active from +8 up or from −8 down.
Test [9] in a line: binders of probe aFST on microarray, primary screen, stem cell growth factor project, biochemical, small-molecule microarray, fluorescence 635/667 (AID 1086).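 Also: score merges 667 nm fluorescence with signal-to-noise of each printed compound spot.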 The settings on record: higher = more signal.
Test [10] can be described thus: binders of probe aHhip on microarray, primary screen, stem cell growth factor project, biochemical, small-molecule microarray, fluorescence 635/667 (AID 1087).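 Also: score merges spot fluorescence at 667nm with spot signal to noise ratio.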 The settings on record: higher = more signal.

`COc1ccc([Si](C)(C)[C@@H]2[C@@H](CC(=O)N(CCO)Cc3ccccc3)O[C@]3(C(=O)N(Cc4cccc(N5CCCCC5=O)c4)c4ccccc43)[C@H]2C)cc1`: the composite z-score in [1] was 0.0001; in test [2], 0.585; in [3] it was -0.0019; in test [4], 0.212; in test [5], 0.185; in test [6] it was 1.72. Also, the values for the composite z-score in [7], in [9] and in [10] were 1.23, 0.222 and -0.181, respectively. Also, the z-score in test [8] was 0.306 (inactive).
On to `COC(=O)C1=CC(CCCO)=CC(c2ccc(CN3CCCC3)cc2)N(Cc2cccc(OC(F)(F)F)c2)C=C1C(=O)OC` (stereo not given), for which the composite z-score in test [1] was 0.928; in test [2] it was -0.185; in test [3], -0.0361; in [4] it was 0.419; in test [5], 1.44; in [6], 1.79. Besides, the composite z-score in [7] was 1.11; in test [9], 0.857; in test [10], -0.0994. Also, the z-score in [8] was -0.616 (inactive).
As to `O=C1C2C=CC(C(O)c3cccc(O)c3)N(Nc3ccc([N+](=O)[O-])cc3)C2C(=O)N1c1ccccc1` (stereo not given), the composite z-score was -0.171 in [1]; 0.325 in test [2]; -0.0133 in [3]; 0.765 in [4]; 0.719 in [5]; 0.0076 in [6]. Also, the values for the composite z-score in test [7], in test [9] and in test [10] were 0.63, 0.441 and -0.136, respectively. Also, the z-score in [8] was 0.125 (inactive).
With `CC(c1ccccc1)C(O)C1C=CC2C(=O)N(C)C(=O)C2N1Nc1ccccc1` (stereo not given), the composite z-score in [1] was 0.799; in test [2], -0.146; in test [3], 0.362; in test [4], 0.796; in test [5], 1.63; in test [6], 1.43. The figures for the composite z-score in [7], in test [9] and in [10] were 1.25, 0.814 and 0.0578, respectively. Besides, the z-score in test [8] is 0.796 (inactive).
Regarding `C=CC[C@]1(C(=O)N2CCOCC2)COC(c2ccc(OCCCO)cc2)=N1`, the composite z-score was 0.0944 in test [1]; 1.47 in test [2]; 0.075 in test [3]; -0.151 in [4]; 0.0759 in test [5]; 1.52 in test [6]. The composite z-score in test [7] was 1.39; in test [9], 0.219; in test [10] it was -0.249. In addition, in test [8], the z-score is 0.683 (inactive).
Regarding `CCCCC(O)C1C=CC2C(=O)N(C)C(=O)C2N1N(c1ccccc1)c1ccccc1` (stereo not given), the composite z-score in [1] was 0.555; in [2], 1.3; in test [3], 0.0748; in test [4], 0.0636; in test [5], 1.14; in [6], 1.25. The composite z-score in test [7] was found to be 0.999; in test [9], 0.701; in test [10], 0.0497. In [8], the z-score is 0.667 (inactive).
As for `CCCC[C@@H](O)C1=C(COC)C[C@H]2C(=O)N(Cc3ccccc3)C(=O)[C@H]2[C@H]1CO`, the composite z-score is -1.06 in [1]; 0.0076 in [2]; -0.0969 in [3]; 0.58 in [4]; 0.395 in test [5]; 0.179 in [6]. The composite z-score is 0.159 in test [7], -0.173 in test [9] and -0.0645 in [10]. Further, the z-score in [8] is 0.646 (inactive).
Consider `CC(C)[Si]1(C(C)C)OCc2cc(C3CC3)nc(-c3ccc(Oc4ccccc4)cc3)c21`, for which the composite z-score was -0.0872 in [1]; -0.502 in test [2]; -0.207 in test [3]; -0.18 in test [4]; -0.393 in test [5]; -0.65 in [6]. For the same compound, the figures for the composite z-score in test [7], in [9] and in test [10] were -0.791, -0.15 and -0.469, respectively. Moreover, the z-score in test [8] was -0.343 (inactive).
As to `CCCC1(C(=O)OC)C=C2C(=C(C)C(=O)C2C)CN1` (stereo not given), the composite z-score in test [1] is 0.948; in [2], -0.313; in test [3] it was -0.0296; in test [4] it was -0.0572; in test [5] it was -0.326; in [6], -0.74. The composite z-score was 0.188 in test [7], 0.454 in [9] and -0.0645 in [10]. Moreover, the z-score in test [8] is 3.02 (inactive).
Regarding `CCOC(=O)C[C@H]1[C@H](OC(=O)Cc2ccc3c(c2)OCO3)[C@@H](NC(=O)c2ccc3ccccc3n2)c2cc(OCCCO)ccc2N1C(=O)c1ccc2ccccc2n1`, the composite z-score in test [1] is -0.5; in [2], 0.185; in [3], -0.103; in test [4], 1.03; in test [5], 0.568; in [6], 0.54. In addition, the values for the composite z-score in test [7], in test [9] and in test [10] were 1.01, 0.37 and 0.171, respectively. Also, in test [8], the z-score is -2.11 (inactive).
Regarding `COCCOC(=O)N1C(=O)[C@@]2(c3cc(C#CCC(C(=O)OC)C(=O)OC)ccc31)[C@H](c1ccc(OCCO)cc1)N1[C@H](c3ccccc3)[C@H](c3ccccc3)OC(=O)[C@H]1[C@@H]2C(=O)N1CCc2cc(OC)c(OC)cc2C1`, the composite z-score in test [1] is 0.119; in test [2], 0.351; in test [3] it was -0.0985; in test [4] it was 0.953; in test [5], 1.21; in [6], 1.54. Also, the composite z-score in [7] was 1.25; in [9], 0.47; in test [10], -0.131. The z-score in test [8] was 0.913 (inactive).
On to `O[C@@H](Cc1ccccc1)[C@@H](/C=C/C1CC1)N(CC#Cc1ccccc1)Cc1ccccc1Br`, for which the composite z-score in test [1] was 1.53; in test [2], -0.614; in test [3], -0.157; in test [4], -0.763; in test [5], -0.836; in test [6], -0.0422. The composite z-score was -0.0401 in test [7], -0.221 in [9] and -0.19 in test [10]. For the same compound, the z-score in [8] is -0.507 (inactive).
Take `CCCCCC1=C2CNC(C)(C(=O)OC)C=C2C(C)C1=O` (stereo not given): the composite z-score is 0.59 in test [1]; -0.414 in test [2]; -0.0676 in test [3]; 0.0477 in test [4]; 0.363 in [5]; 1.07 in test [6]. The composite z-score in test [7] was determined as 0.972; in test [9] it was 0.0861; in [10], 0.376. Further, the z-score in [8] is 1.78 (inactive).
As for `COC(=O)c1c(CC[C@@H](CO)NC(=O)N2CCC[C@H]2Cn2cc(C3(O)CCCCC3)nn2)oc(C(C)=O)c1C(=O)OC`, the composite z-score was -0.522 in test [1]; 0.831 in test [2]; -0.142 in test [3]; 0.439 in [4]; 0.495 in test [5]; 1.11 in test [6]. Further, the composite z-score in test [7] is 1.19; in [9], 0.0512; in [10], -0.201. Further, the z-score in test [8] was -0.199 (inactive).
On to `[N-]=[N+]=NCc1ccccc1C[C@@]1(C(N)=O)N=C(c2ccc(OCCCO)cc2)O[C@@H]1c1ccccc1`, for which the composite z-score was 0.218 in test [1]; -0.173 in test [2]; -0.0592 in [3]; -0.257 in [4]; 0.608 in [5]; 2.15 in test [6]. Also, the results for the composite z-score in [7], in test [9] and in test [10] were 1.16, 0.249 and 0.107, respectively. Further, the z-score in [8] was -1.67 (inactive).
Consider `O=C1[C@H]2C=C(I)[C@H](C[C@@H]2OCCOCCO)[C@@]12CO2`, for which the composite z-score in test [1] is -0.444; in [2], 0.97; in [3], -0.0877; in test [4], 0.454; in [5], 0.67; in test [6], -0.183. Further, the composite z-score is 0.653 in test [7], -0.192 in [9] and 0.0722 in test [10]. In addition, in test [8], the z-score is 0.843 (inactive).
Consider `CC(C)c1ccc(NN2C(C(O)c3ccc(C#N)cc3)C=CC3C(=O)N(c4ccccc4)C(=O)C32)cc1` (stereo not given), for which the composite z-score in test [1] was determined as 0.546; in test [2], 0.0853; in test [3], 0.105; in test [4] it was 1.15; in test [5] it was 1.72; in test [6] it was 1.87. Besides, the composite z-score is 1 in test [7], 1.8 in [9] and -0.0704 in test [10]. For the same compound, the z-score in [8] was -2.97 (inactive).
